Hit rate of the full screen: of about 310,000 compounds, about 14,000 (4.5%) showed an effect of 50% or more. The effect is printed as a negative number. Shown is part of a subset that was picked to be rich in strong results.
Molecular target: human ether-à-go-go-related gene (hERG) potassium channel (human, UniProt Q12809)
Assay: primary screen, population patch clamp on CHO cells stably expressing hERG; higher = less effect of the substance
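Also: peak tail current of the secondary pulse compared with the same well before compound.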

Sequence of human ether-à-go-go-related gene (hERG) potassium channel (Q12809 whole entry, looked up): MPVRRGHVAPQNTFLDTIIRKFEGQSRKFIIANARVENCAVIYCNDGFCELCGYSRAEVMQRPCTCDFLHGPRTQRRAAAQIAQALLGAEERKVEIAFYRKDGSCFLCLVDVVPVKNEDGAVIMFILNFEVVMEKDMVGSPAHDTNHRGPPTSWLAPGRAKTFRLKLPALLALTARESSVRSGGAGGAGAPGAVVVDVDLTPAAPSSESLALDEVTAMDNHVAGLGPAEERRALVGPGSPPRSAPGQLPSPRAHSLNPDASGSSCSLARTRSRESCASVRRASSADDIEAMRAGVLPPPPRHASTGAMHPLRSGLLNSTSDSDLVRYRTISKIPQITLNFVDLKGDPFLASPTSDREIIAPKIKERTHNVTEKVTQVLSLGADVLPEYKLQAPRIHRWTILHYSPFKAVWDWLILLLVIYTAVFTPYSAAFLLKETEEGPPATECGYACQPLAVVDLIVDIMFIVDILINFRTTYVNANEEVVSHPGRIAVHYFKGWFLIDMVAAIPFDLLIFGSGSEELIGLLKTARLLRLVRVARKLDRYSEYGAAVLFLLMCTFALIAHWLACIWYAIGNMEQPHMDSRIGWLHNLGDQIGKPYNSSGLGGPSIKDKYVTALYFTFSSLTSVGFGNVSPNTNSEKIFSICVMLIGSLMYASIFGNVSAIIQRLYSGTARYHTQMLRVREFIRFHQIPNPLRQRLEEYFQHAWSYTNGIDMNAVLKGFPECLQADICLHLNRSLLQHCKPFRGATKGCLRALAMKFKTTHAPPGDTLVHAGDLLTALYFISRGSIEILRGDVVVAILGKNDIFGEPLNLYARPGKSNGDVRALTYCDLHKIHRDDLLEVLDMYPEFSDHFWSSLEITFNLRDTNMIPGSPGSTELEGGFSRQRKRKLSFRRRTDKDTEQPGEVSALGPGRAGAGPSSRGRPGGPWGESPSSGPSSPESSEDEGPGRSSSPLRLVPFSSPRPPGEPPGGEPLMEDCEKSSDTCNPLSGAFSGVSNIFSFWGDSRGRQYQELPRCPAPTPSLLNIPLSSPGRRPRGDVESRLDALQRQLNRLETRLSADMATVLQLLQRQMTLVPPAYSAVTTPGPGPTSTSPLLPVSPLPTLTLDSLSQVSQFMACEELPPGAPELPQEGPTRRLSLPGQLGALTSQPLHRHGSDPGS

Compound | hERG current change (%, negative = inhibition) at 10uM [%]
CCCn1c2ccccc2c2cnn(CC(=O)NCCCN3CCN(c4ccccc4)CC3)c(=O)c21 | -74.2
Cc1ccc(C)c(CN2CCSCC2)c1 | 17.3
Cc1ccc(S(=O)(=O)N(C)C)cc1NC(=S)NCCc1ccccn1 | 24.2
CC1(c2nnc(Cc3ccccc3)o2)CC(c2ccc(C#N)cc2)=NO1 (centres unmarked) | -62.3
CCOC(=O)Nc1ccc2c(c1)N(C(=O)N1CCN(C)CC1)c1ccccc1S2.Cl | -46
CCCOc1ccc(C(=O)N2CCN(c3ccc(N)cc3Cl)CC2)cc1 | -31.7
COc1ccc(CCNC(=O)c2cc([N+](=O)[O-])ccc2N2CCOCC2)cc1 | -33
c1ccc(NC2=NCCN2CCC2CCCC2)cc1 | -24
COc1ccccc1NC(=O)/C(C#N)=C/c1ccc(OCCN2CCOCC2)c(OC)c1 | -6.48
CCCCn1c(SCC(=O)N2CCC(C)CC2)nc2cc(S(N)(=O)=O)ccc21 | -30.2
c1ccc(CSc2nnc3ccc(-c4ccncc4)nn23)nc1 | 7.44
C[C@@H](C(=O)NC1CCCC1)N1C(=O)N2CCc3c([nH]c4ccccc34)[C@@]2(C)C1=O | -27.5
Cl.OC(COc1ccc(Br)cc1)CN1CCCC1 (centres unmarked) | -24.3
O=C(c1cccc(S(=O)(=O)N2CCCC2)c1)N(Cc1ccco1)C1CCS(=O)(=O)C1 (centres unmarked) | -21.8
O=C(C1CCCN(S(=O)(=O)c2ccc(Br)cc2)C1)N1CCN(Cc2ccccc2)CC1 (centres unmarked) | -55.1
Cl.NC(N)=Nc1nc(-c2ccccc2)c2cc(Cl)ccc2n1 | -67.9
C=CCn1c(NC(=O)c2ccc(Br)o2)c(C(=O)OCC)sc1=S | 37
COc1ccc(CNC(=O)COC(=O)c2n[nH]c3ccccc23)cc1 | 7.27
Nc1ccc(C(=O)N2CCN(S(=O)(=O)c3ccc(Br)cc3)CC2)cc1[N+](=O)[O-] | -26.9
Cc1ccc(OCC(=O)N(Cc2ccc(C)o2)C2CCS(=O)(=O)C2)cc1 (centres unmarked) | -52.3
COc1cccc(-c2cc(C(=O)N3CCN(C(=O)c4ccco4)CC3)on2)c1 | -13.9
C/C=C/c1cc(CN2CCN(c3ccc(OC)cc3)CC2)c(O)c(OC)c1 | -68.7
COc1cc(OC)cc(C(=O)NNC(=S)Nc2ccccc2OC)c1 | 10.8

Compound | hERG current change (%, negative = inhibition) at 10uM [%]
COCCN(C(=O)c1ccc(NC2CC2)c([N+](=O)[O-])c1)c1c(N)n(CC(C)C)c(=O)[nH]c1=O | -5.42
CCOCCCn1c(=N)c(C(=O)NCCN2CCOCC2)cc2c(=O)n3cccc(C)c3nc21 | -53.6
CCCc1nc(SCC(=O)N2c3ccccc3CC2C)c2c(C)c(C)sc2n1 (centres unmarked) | 14.1
O=C(c1ccc(NC(=O)C2(c3ccccc3)CCOCC2)cc1)N1CCOCC1 | 9.8
Cc1ccccc1OCC(=O)OCC(=O)Nc1ccc(N2CCOCC2)cc1 | 9.51
Cc1ccc(CN2CCCC(C(=O)N3CCCC3)C2)cc1.O=C(O)C(=O)O (centres unmarked) | -5.83
CCCN(CCC)CCCNC(=O)c1cn(CC)c2ccc(S(=O)(=O)N3CCc4ccccc4C3)cc2c1=O | -69.9
Cc1ccn2c(-c3n[nH]c(=S)n3C)c(C)nc2c1 | 19.6
COc1ccc(C(=O)OCc2c(C)noc2C)cc1 | 12.9
FC(F)(F)c1ccccc1Nc1nccs1 | -16.1
COc1ccc(/C=N/NC(=O)c2ccncc2)cc1CN1CCCc2ccccc21 | -26.1
CCOC(=O)N1CCN(C(=O)CN(c2cc(Cl)ccc2OC)S(=O)(=O)c2ccccc2)CC1 | -19.4
COc1cc(C(=O)NCC(=O)N/N=C(/C)c2cccs2)cc(OC)c1OC | -0.388
O=S(=O)(NCC(c1cccnc1)N1CCOCC1)c1ccccc1 (centres unmarked) | 4.6
O=C(CN1CCC(n2nnc3cc(C(F)(F)F)ccc32)CC1)N1CCc2ccccc21 | -19.9
Cc1nnc(SCC(=O)Nc2ccc(N3CCOCC3)cc2)n1-c1ccccc1 | -14.5
O=C(Nc1ccc(Cl)c(-c2nc3ccccc3[nH]2)c1)c1ccc2c(c1)OCO2 | -15
COc1ccccc1/C=C1\SC(=S)N(CCC(=O)N2CCCCC2CCO)C1=O (centres unmarked) | 16.7
COc1ccc(Oc2coc3cc(OC(=O)N4CCOCC4)ccc3c2=O)cc1 | -25.3
CS(=O)(=O)Nc1ccc(C2=NN(S(C)(=O)=O)C(c3cccs3)C2)cc1 (centres unmarked) | -49
Cc1ccc(S(=O)(=O)N(CC(=O)NN=C2CCN(C)CC2)c2ccc(C(C)C)cc2)cc1 | -21.3
CC(C)Oc1ccc(CN2CCCC(CO)(Cc3ccccc3)C2)cc1CO (centres unmarked) | -43.1
CN1C(CC(=O)Nc2ccc(Cl)cc2Cl)c2ccccc2CC1(C)C (centres unmarked) | -76.7

Compound | hERG current change (%, negative = inhibition) at 10uM [%]
CC1CCCC(C)N1C(=O)c1cc(F)c(F)cc1Cl (centres unmarked) | 16.1
COCCN1Cc2cccc(C(=O)NCc3cccnc3)c2C1=O | 3.96
COc1cc(CNc2ncc(-c3ccc(Br)cc3)n2C)cc(OC)c1O.O=C(O)C(=O)O | -60.5
CCOC(=O)c1c(NC(=S)Nc2ccccc2)sc2c1CC(C)(C)SC2 | -3.74
COc1ccc(C(CC(=O)N2CCN(c3ccccc3)CC2)c2c(OC)cc(OC)c3ccc(=O)oc23)cc1 (centres unmarked) | 1.88
CN(C)CC(O)COC(c1ccc(Cl)cc1)c1ccc(Cl)cc1 (centres unmarked) | -75.8
CN(CCc1ccccn1)C(=O)CCC1CCCN(C(=O)c2ccccn2)C1 (centres unmarked) | 21.8
CCCCn1c2c(c(=N)c3c1CCC3)CCC2.I | -2.48
CNC(=O)CSCc1c(F)cccc1Cl | 17.8
COc1cc(C(=O)NCCCN2CCCC2=O)cc(OC)c1OC | -2.96
O=C(Cc1ccc(-c2ccccc2)cc1)Nc1ccccc1 | 19.1
O=C(Cn1ncc2c3ccccc3n(Cc3ccccc3F)c2c1=O)N1CCC2(CC1)OCCO2 | -72.8
COc1ccc(CCNC(=O)C2CC3Cn4c(nc5ccccc54)C3N2C)cc1 (centres unmarked) | -8.64
CC1CCN(c2nc(CN3CCCCC3)nc3scc(-c4ccccc4)c23)CC1 | -75.5
O=C(O)c1cccc(N2C(=O)c3cc4cccc(Br)c4cc3C2=O)c1 | 18.4
O=C(CCC1CCCN(Cc2ccncc2)C1)NCc1ccc(F)c(F)c1 (centres unmarked) | -13.6
COc1ccc(CC(=O)Nc2cc(C)on2)cc1 | 5.74
O=c1[nH]c2ccccc2nc1/C=C(\O)c1cccs1 | 19.5
O=C(Nc1ccc(-c2nnc3n2CCCCC3)cc1)c1ccco1 | 5.26
O=C(c1ccco1)N1CCN(CCOc2ccccc2)CC1 | 0.652
O=C(CN1C(=O)CC(c2ccco2)Sc2ccccc21)Nc1ccc2c(c1)OCCO2 (centres unmarked) | -6.73
Br.CCn1c2c(c(=N)c3c1CCC3)CCCC2 | -2.41
N#Cc1ccc(S(=O)(=O)N2CCN(c3ncccn3)CC2)cc1 | -17.9

Compound | hERG current change (%, negative = inhibition) at 10uM [%]
CCCNC(=O)N1CCN(c2nc(C(C)C)c3c(c2C#N)CC(C)(C)OC3)CC1 | 4.84
CC(C)Cn1c(=O)c2c(nc3n2CC(C)CN3Cc2ccccc2)n(C)c1=O (centres unmarked) | -83.3
O=C(O)C1C2CCC(C2)C1C(=O)NCc1ccco1 (centres unmarked) | -8.3
O=C(Cn1ncc2c([nH]c3ccccc32)c1=O)NCC1CCN(Cc2ccc(F)cc2)CC1 | -66
CC(C)C(=O)N1CCC(Cc2ccccc2)CC1 | 4.6
Clc1ccccc1CSc1nnc(-c2ccncc2)o1 | -14
CCOC(=O)c1[nH]c2ccc(Br)cc2c1NC(=O)CCN1CCCC(C)(C)C1 | -75.7
O=C(NCc1ccccn1)c1ccccc1OCc1ccc(Cl)cc1Cl | -1.04
CCn1c(SCC(=O)Nc2ccc(OC)cc2)nnc1-c1ccco1 | -22.3
COc1ccc(C2CN(C)CC2C(=O)c2ccc(F)cc2)cc1Cl (centres unmarked) | -78.7
COc1ccc(Cl)cc1NC(=S)NNC(=O)c1cccnc1 | 36.9
Cc1oc(-c2cc(F)ccc2F)nc1CN1CCN(c2ncnc3ccccc23)CC1 | -43.6
CCOc1cnc(C(=O)NNC(=O)c2ccccc2Br)o1 | 11
N#Cc1sc2nc(-c3cccs3)cc(-c3ccc(Cl)cc3)c2c1N | -2.05
Fc1ccc(C[n+]2c(-c3ccccc3)cc(-c3ccccc3)cc2-c2ccccc2)cc1.[O-][Cl+3]([O-])([O-])[O-] | -71.5
C=CCc1cccc2cc(C(=O)NC)c(=O)oc12 | -5.8
CCOC(=O)C(=O)Nc1nnc(CCc2ccccc2)s1 | 6.37
COc1ccc(-n2c(-c3cccc(OC)c3)nc(=S)c3c2CCCC3)cc1 | 8.47
Cc1cc(C(=O)N/N=C/c2c(C)nn(-c3ccccc3)c2C)c(C)o1 | 3.8
O=C(c1ccc(Cl)c(S(=O)(=O)NCc2ccco2)c1)N1CCN(c2ccc(F)cc2)CC1 | -70.3
